From PubChem
Shown is part of a subset that was picked to be rich in hits.
miR-122 inh: raises miR-122 sensor activity in Huh7 cells; Huh7 psiCHECK-miR122 Renilla luciferase sensor, 48 h; activation, % at 12.5 µM; 340,000 compounds, 0.14% hits;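 active = mean activation of 30% or more, with every replicate also reaching 30%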;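 also: 0% = median of neutral control wells and 100% = median of positive control wells; higher luciferase signal means stronger suppression of miR-122 activity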
The depositor's hits bear a star.

SMILES	miR-122 inh
C[C@H](CO)N1C[C@H](C)[C@H](CN(C)C(=O)c2cnccn2)Oc2ncc(C#Cc3ccccn3)cc2C1=O	7
CC(C)CC#Cc1cnc2c(c1)C(=O)N([C@H](C)CO)C[C@H](C)[C@H](CN(C)C(=O)Cc1ccccc1)O2	4
C[C@@H]1CN([C@H](C)CO)S(=O)(=O)c2ccc(C#CC3CC3)cc2O[C@@H]1CN(C)C(=O)c1cccc(F)c1	44*
CCC(=O)N(C)C[C@@H]1Oc2cc(C#C[C@@H](C)O)ccc2S(=O)(=O)N([C@@H](C)CO)C[C@H]1C	4
Cc1ccccc1OCC(O)CNC1CCC(NCC(O)COc2ccccc2C)CC1 (stereo not given)	31*
CC(C)NC(=O)Nc1ccc2c(c1)CC(=O)N([C@H](C)CO)C[C@@H](C)[C@@H](CN(C)Cc1ccc(Oc3ccccc3)cc1)O2	-97
CCC(=O)N(C)C[C@@H]1Oc2ncc(C#Cc3ccc(OC)cc3)cc2C(=O)N([C@@H](C)CO)C[C@@H]1C	9
C[C@H](CO)N1C[C@H](C)[C@@H](CN(C)CC2CCCCC2)Oc2c(NC(=O)C3CC3)cccc2C1=O	-114
C=CCc1ccccc1OCC(O)CN1CCN(CCN2C(=O)c3cccc4cccc(c34)C2=O)CC1 (stereo not given)	46*
C[C@H](CO)N1C[C@H](C)[C@H](CN(C)S(=O)(=O)c2ccc(F)cc2)Oc2ncc(C#CC3(O)CCCC3)cc2C1=O	-1
Cn1ncc2c(O/N=C(\N)c3ccc(C(F)(F)F)cc3)ncnc21	33*
CCC(=O)Nc1ccc2c(c1)OC[C@@H](C)NC[C@H](C)[C@H](OC)CN(C)C2=O	-1
C[C@@H]1CCCCO[C@@H](CN(C)CC2CCCCC2)[C@@H](C)CN([C@@H](C)CO)C(=O)c2cc(NC(=O)Nc3cccc4ccccc34)ccc2O1	31*
COc1ccc(C#Cc2ccc3c(c2)O[C@H](CN(C)C)[C@@H](C)CN([C@@H](C)CO)S3(=O)=O)cc1	-11
CC(C)C#Cc1ccc2c(c1)O[C@@H](CN(C)C(=O)CN(C)C)[C@H](C)CN([C@@H](C)CO)S2(=O)=O	-16
C/C=C/c1cnc2c(c1)C(=O)N([C@@H](C)CO)C[C@@H](C)[C@@H](CN(C)CC1CCOCC1)O2	0
C=CCNC(=S)NNC(=O)c1cccn(Cc2ccc(Cl)c(Cl)c2)c1=O	71*
C[C@H](CO)N1C[C@H](C)[C@H](CN(C)CC2CCCCC2)Oc2c(NC(=O)C3CCOCC3)cccc2C1=O	-104
COC(=O)c1ccc2c(c1)C(C)(C)C(/C=C/c1ccc(OC)c(OC)c1OC)=[N+]2C	40*
NCC12CC3CC(C1)CC(c1ccc(Br)cc1)(C3)C2	34*
C[C@H](CO)N1C[C@H](C)[C@H](CN(C)C(=O)c2ccccc2F)Oc2ncc(C#Cc3ccc(F)cc3)cc2C1=O	-6
C[C@H]1CN([C@@H](C)CO)C(=O)c2cc(C#CCc3ccccc3)cnc2O[C@@H]1CN(C)Cc1ccccn1	1
C/C=C/c1cnc2c(c1)C(=O)N([C@@H](C)CO)C[C@@H](C)[C@H](CN(C)C(=O)c1cccnc1)O2	-1
CN(C)CCNc1ncnc2c1sc1nc(-c3ccccc3)c3c(c12)CCCC3	35*
CCCN(C)C[C@H]1Oc2cc(C#CCN(C)C)ccc2S(=O)(=O)N([C@@H](C)CO)C[C@H]1C	-4
SMILES	miR-122 inh
C[C@@H]1CN([C@H](C)CO)C(=O)c2cc(-c3cccc(C#N)c3)cnc2O[C@H]1CN(C)Cc1ccccc1	-3
COc1ccc(Cn2c(SCc3ccccc3C)nc3cc(OC)c(OC)cc3c2=N)cc1	62*
C[C@H]1CN([C@@H](C)CO)C(=O)c2cccc(NC(=O)C3CCCCC3)c2O[C@@H]1CN(C)Cc1ccc(C(=O)Nc2ccccc2N)cc1	-13
COCC(=O)Nc1ccc2c(c1)C(=O)N(C)[C@@H]1CC[C@@H](CC(=O)NC3CCCC3)O[C@H]1CO2	53*
C[C@H]1CN([C@@H](C)CO)C(=O)c2cc(-c3cccc(C#N)c3)cnc2O[C@@H]1CN(C)C	-1
CCOC(=O)CCS(=O)(=O)c1nc(-c2ccccc2)cc(C(F)(F)F)n1	51*
C[C@@H]1CN([C@H](C)CO)S(=O)(=O)c2ccc(C#C[C@@H](C)O)cc2O[C@@H]1CN(C)C(=O)Cc1ccccn1	-4
Cc1ccsc1/C=N/NC(=O)CSCc1ccc(Cl)cc1	36*
N#CC1=C(N)Oc2c(ccc3cccnc23)C1c1ccccc1 (stereo not given)	64*
Cc1ccc(C2CN(C)C3(C(=O)Nc4ccccc43)C23COc2ccccc2C3=O)cc1 (stereo not given)	-295
COc1cccc(C#Cc2ccc3c(c2)O[C@H](CN(C)C(C)=O)[C@@H](C)CN([C@@H](C)CO)S3(=O)=O)c1	-29
COc1cccc(NC(=O)N(C)C[C@@H]2Oc3ncc(C#Cc4cccnc4)cc3C(=O)N([C@@H](C)CO)C[C@@H]2C)c1	8
CC(=O)N(C)C[C@H]1Oc2cc(C#C[C@H](C)O)ccc2S(=O)(=O)N([C@@H](C)CO)C[C@H]1C	5
COc1ccc(S(=O)(=O)NCc2ccccn2)cc1NC(=O)c1ccc(C)cc1	-94
COc1ccccc1-c1ccc2c(c1)O[C@H](CN(C)S(=O)(=O)c1ccc(C)cc1)[C@@H](C)CN([C@@H](C)CO)S2(=O)=O	2
C/C=C/c1cnc2c(c1)C(=O)N([C@H](C)CO)C[C@H](C)[C@@H](CN(C)C(=O)Cc1cccnc1)O2	4
CN1C(=O)c2cc(NC(=O)C3CC3)ccc2OC[C@H]2O[C@H](CC(=O)NCc3cccc(F)c3)CC[C@H]21	-117
CCC(=O)N(C)C[C@H]1Oc2ncc(C#Cc3ccccc3OC)cc2C(=O)N([C@H](C)CO)C[C@H]1C	1
CCC(=O)N(C)C[C@@H]1Oc2ncc(C#Cc3ccc(OC)cc3)cc2C(=O)N([C@@H](C)CO)C[C@H]1C	-2
COc1cccc(-c2cnc3c(c2)C(=O)N([C@H](C)CO)C[C@H](C)[C@H](CN(C)C(=O)Nc2cccc4ccccc24)O3)c1	9
CO[C@@H]1CN(C)C(=O)c2cc(NC(=O)Cc3ccccc3)ccc2OC[C@@H](C)N(CCc2ccccc2)C[C@H]1C	-4
CCCNC(=O)N(C)C[C@H]1Oc2ncc(C#CC(C)C)cc2C(=O)N([C@H](C)CO)C[C@@H]1C	7
COCC(=O)N(C)C[C@H]1Oc2ncc(C#Cc3ccncc3)cc2C(=O)N([C@H](C)CO)C[C@@H]1C	-7
C[C@H](CO)N1C[C@H](C)[C@@H](CN(C)Cc2ccc3c(c2)OCO3)Oc2ncc(Br)cc2C1=O	-3
C[C@H]1CN([C@@H](C)CO)C(=O)c2cc(-c3cncnc3)cnc2O[C@H]1CN(C)Cc1ccccc1	-3
C[C@H]1CN([C@@H](C)CO)C(=O)c2cc(C#CCN(C)C)cnc2O[C@@H]1CN(C)C(=O)Cc1ccncc1	2
CCn1nc(C)cc1-c1nnc(Sc2ncc([N+](=O)[O-])s2)n1C	45*
C[C@H]1CN([C@@H](C)CO)C(=O)c2cc(C#Cc3ccccc3F)cnc2O[C@@H]1CN(C)S(=O)(=O)c1ccccc1	2
COCC#Cc1ccc2c(c1)O[C@@H](CN(C)C(=O)COC)[C@@H](C)CN([C@@H](C)CO)S2(=O)=O	0
